The values below come from the supplement of paper PMC6658780.

Each structure is given as a SMILES string. Where a name gives a salt, the structure may show the parent alone. ± gives the standard deviation of the averaged measurements.

One experiment has as its system Escherichia coli ATCC BAA-2469. Nature of the experiment: percent growth inhibition of drug alone vs DMSO control; higher = more growth inhibition. The conditions noted are these: antibiotic (0.125x MIC): none (0.1% DMSO); 7 µM. The method, then:
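Prestwick drugs tested at 20 uM and 7 uM with an antibiotic at 0.125x MIC (16 mg/L when MIC >128 mg/L) against E. coli ATCC BAA-2469 (NDM-1) in CAMHB, 384-well plates, duplicate runs. Percent growth inhibition was computed from OD600 (24 h minus 0 h) relative to DMSO wells. Drug + DMSO-only wells are also given. […]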
Regarding `Cc1nnc(NS(=O)(=O)c2ccc(N)cc2)s1` [Sulfamethizole], the “percent growth inhibition of drug alone” value came out at 2.42 ± 3%.
As for `CCCCCCCCCCCCCCCC[N+](C)(C)CCN(Cc1ccc(OC)cc1)c1ncccn1` [Thonzonium bromide], the “percent growth inhibition of drug alone” value came to 3.7 ± 4.2%.
On the same count and under the same terms, the figure for `CCC[C@@H]1C[C@@H](C(=O)N[C@@H]([C@H]2O[C@H](SC)[C@H](O)[C@@H](O)[C@H]2O)[C@H](C)Cl)N(C)C1` [Clindamycin hydrochloride] is 12.8 ± 13%.
For `N=C(NCCCCCCNC(=N)NC(=N)Nc1ccc(Cl)cc1)NC(=N)Nc1ccc(Cl)cc1` [Chlorhexidine], the “percent growth inhibition of drug alone” value came out at 103 ± 2.7%.
Same read-out and setting: to `COc1ccc2c(c1)c(CC(=O)OCC(=O)O)c(C)n2C(=O)c1ccc(Cl)cc1` [Acemetacin] belongs 2.19 ± 1%; to `C#C[C@]1(OC(C)=O)CC[C@H]2[C@@H]3CCC4=C[C@@H](OC(C)=O)CC[C@@H]4[C@H]3CC[C@@]21C` [Ethynodiol diacetate], -1.57 ± 7.4%; to `CCOC(=O)c1ccc(N)cc1` [Benzocaine], -0.533 ± 1.7%.
On to `CCCNC(C)(C)COC(=O)c1ccccc1` [Meprylcaine hydrochloride], for which the “percent growth inhibition of drug alone” value amounted to 0.029 ± 2.2%.
Still for that read-out and setting: the figure for `CC1=C(/C=C/C(C)=C/C=C/C(C)=C\C(=O)O)C(C)(C)CCC1` [Isotretinoin] is 1.08 ± 2.4%.
Consider `Cc1cccc(C)c1NC(=O)C1CCCCN1C` (centres undefined) [Mepivacaine hydrochloride], for which the “percent growth inhibition of drug alone” value was -0.605 ± 0.25%.
Turning to `CCCCC(CC)CNC(=N)NC(=N)NCCCCCCNC(=N)NC(=N)NCC(CC)CCCC` (centres undefined) [Alexidine dihydrochloride], the “percent growth inhibition of drug alone” value came out at 102 ± 2%.
On the same count and under the same terms, the figure for `CS(=O)(=O)c1ccc([C@@H](O)[C@@H](CO)NC(=O)C(Cl)Cl)cc1` [Thiamphenicol] is 4.47 ± 3.6%; for `O=C(O)CN(CCN(CC(=O)O)CC(=O)O)CCN(CC(=O)O)CC(=O)O` [Pentetic acid] it is 0.0597 ± 2.1%.
Still for that read-out and setting: the figure for `Nc1nc(O)c2ncn(CCC(CO)CO)c2n1` [Penciclovir] is 1.39 ± 3.5%; for `O=C(Nc1ccc([N+](=O)[O-])cc1Cl)c1cc(Cl)ccc1O` [Niclosamide] it is 2.78 ± 1.6%; for `CCN(CC)CCNC(=O)c1cc(Br)c(N)cc1OC` [Bromopride] it is -0.123 ± 0.93%.
In the case of `Nc1c2ccccc2nc2ccccc12` [Aminacrine], the “percent growth inhibition of drug alone” value is 1.8 ± 0.95%.
Consider `Cc1cc(N)c2ccccc2[n+]1CCCCCCCCCC[n+]1c(C)cc(N)c2ccccc21` [Dequalinium dichloride], for which the “percent growth inhibition of drug alone” value was found to be 2.01 ± 0.53%.
On the same count and under the same terms, the figure for `COc1cc(C(=O)NCc2ccc(OCCN(C)C)cc2)cc(OC)c1OC` [Trimethobenzamide hydrochloride] is 2.6 ± 2.7%; for `CS(=O)(=O)c1ccc([C@@H](O)[C@@H](CF)NC(=O)C(Cl)Cl)cc1` [Florfenicol] it is 21.5 ± 9.2%; for `COc1ccccc1OCC(O)CO` (centres undefined) [Guaifenesin] it is -0.628 ± 1.6%.

Still in this experiment, the particulars now being: antibiotic (0.125x MIC): none (0.1% DMSO); 20 µM.
Take `Cc1nnc(NS(=O)(=O)c2ccc(N)cc2)s1` [Sulfamethizole]: the “percent growth inhibition of drug alone” value is -3.23 ± 2.1%.
The same measure, in the same setting: to `CCC[C@@H]1C[C@@H](C(=O)N[C@@H]([C@H]2O[C@H](SC)[C@H](O)[C@@H](O)[C@H]2O)[C@H](C)Cl)N(C)C1` [Clindamycin hydrochloride] belongs 35.5 ± 16%; to `N=C(NCCCCCCNC(=N)NC(=N)Nc1ccc(Cl)cc1)NC(=N)Nc1ccc(Cl)cc1` [Chlorhexidine], 106 ± 2.6%.
For `COc1ccc2c(c1)c(CC(=O)OCC(=O)O)c(C)n2C(=O)c1ccc(Cl)cc1` [Acemetacin], the “percent growth inhibition of drug alone” value amounted to 1.2 ± 0.59%.
The same measure, in the same setting: the figure for `C#C[C@]1(OC(C)=O)CC[C@H]2[C@@H]3CCC4=C[C@@H](OC(C)=O)CC[C@@H]4[C@H]3CC[C@@]21C` [Ethynodiol diacetate] is -0.574 ± 3.8%; for `CCOC(=O)c1ccc(N)cc1` [Benzocaine] it is 1.27 ± 1.7%; for `CCCNC(C)(C)COC(=O)c1ccccc1` [Meprylcaine hydrochloride] it is -0.823 ± 0.32%.
Take `CC1=C(/C=C/C(C)=C/C=C/C(C)=C\C(=O)O)C(C)(C)CCC1` [Isotretinoin]: the “percent growth inhibition of drug alone” value came out at 3.78 ± 1.7%.
Still for that read-out and setting: to `Cc1cccc(C)c1NC(=O)C1CCCCN1C` (centres undefined) [Mepivacaine hydrochloride] belongs -0.545 ± 1.2%; to `CCCCC(CC)CNC(=N)NC(=N)NCCCCCCNC(=N)NC(=N)NCC(CC)CCCC` (centres undefined) [Alexidine dihydrochloride], 112 ± 12%.
`O=C(O)CN(CCN(CC(=O)O)CC(=O)O)CCN(CC(=O)O)CC(=O)O` [Pentetic acid]: the “percent growth inhibition of drug alone” value came out at 0.251 ± 0.41%.
`Nc1nc(O)c2ncn(CCC(CO)CO)c2n1` [Penciclovir]: the “percent growth inhibition of drug alone” value is -1.4 ± 2.5%.
On the same count and under the same terms, the figure for `O=C(Nc1ccc([N+](=O)[O-])cc1Cl)c1cc(Cl)ccc1O` [Niclosamide] is 14.5 ± 19%; for `CCN(CC)CCNC(=O)c1cc(Br)c(N)cc1OC` [Bromopride] it is 1.57 ± 1.2%; for `Nc1c2ccccc2nc2ccccc12` [Aminacrine] it is 21 ± 13%.
Take `Cc1cc(N)c2ccccc2[n+]1CCCCCCCCCC[n+]1c(C)cc(N)c2ccccc21` [Dequalinium dichloride]: the “percent growth inhibition of drug alone” value came out at 12.5 ± 11%.
For the compound `COc1cc(C(=O)NCc2ccc(OCCN(C)C)cc2)cc(OC)c1OC` [Trimethobenzamide hydrochloride], the “percent growth inhibition of drug alone” value is -0.217 ± 4.2%.
In the case of `COc1ccccc1OCC(O)CO` (centres undefined) [Guaifenesin], the “percent growth inhibition of drug alone” value is -0.463 ± 1.9%.
